Each molecule was assayed against Albumin (Bos taurus) (UniProt P02769) (assay: bovine serum albumin binders on microarray, profiling panel, artefact control for SMM control protein annotation, biochemical, small-molecule microarray, Alexa647 label, 635/667 nm fluorescence (AID 1118;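 further: score merges 667 nm emission intensity and signal-to-noise per printed compound spot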)). Settings: BSA-A647 binding, fluorescence 635 nm, higher = more signal.
Albumin (Bos taurus), sequence (P02769 whole entry, looked up): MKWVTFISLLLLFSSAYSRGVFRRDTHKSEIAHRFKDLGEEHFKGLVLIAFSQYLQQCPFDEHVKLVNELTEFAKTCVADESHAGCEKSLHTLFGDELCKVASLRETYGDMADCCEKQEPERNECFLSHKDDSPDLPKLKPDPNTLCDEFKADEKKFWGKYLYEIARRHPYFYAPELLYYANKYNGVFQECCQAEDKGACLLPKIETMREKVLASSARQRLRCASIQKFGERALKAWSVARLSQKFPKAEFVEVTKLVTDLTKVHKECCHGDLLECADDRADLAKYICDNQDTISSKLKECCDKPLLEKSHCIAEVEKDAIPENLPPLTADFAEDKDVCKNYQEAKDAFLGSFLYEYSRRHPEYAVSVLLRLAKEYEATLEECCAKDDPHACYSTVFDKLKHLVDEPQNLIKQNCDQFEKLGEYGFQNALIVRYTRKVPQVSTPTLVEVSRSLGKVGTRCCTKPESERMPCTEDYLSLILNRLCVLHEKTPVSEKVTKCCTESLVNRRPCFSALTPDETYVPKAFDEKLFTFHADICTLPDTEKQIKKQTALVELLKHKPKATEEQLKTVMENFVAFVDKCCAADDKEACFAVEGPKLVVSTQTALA

Row | Structure (SMILES) | composite z-score
1 | COC(=O)[C@H](C)NC(=O)CCC1CC(OC(=O)NCCc2ccc(F)cc2)CC2(CCCC(COC(=O)NCCc3ccc(Cl)cc3)O2)O1 (stereo partly specified) | -0.167
2 | C=COC[C@H]1CN2[C@@H](CC[C@@H](C)[C@@H]2c2ccc(Br)cc2)C(=O)O1 | 0.496
3 | CN1C(=O)C2C=CC(C(O)c3ccc(Br)cc3)N(N(c3ccccc3)c3ccccc3)C2C1=O (stereo unspecified) | 0.296
4 | COC(=O)[C@H](C)NC(=O)[C@@H](C)CO | 0.802
5 | O=C1[C@H]2[C@H]3[C@H](O)[C@H](O)CC(=NOCc4ccccc4)[C@@H]3CC[C@H]2C(=O)N1Cc1ccccc1 | 0.55
6 | CC(C)[C@@H](OCc1ccccc1)[C@H](C)C=NOC[C@@H](C)[C@H](OCc1ccccc1)C(C)C | -0.248
7 | CCOC(=O)[C@H](Cc1ccccc1)NC(=O)CCC1CC(OC(=O)NCc2ccc3c(c2)OCO3)CC2(CCCC(COC(=O)NCC3CCCCC3)O2)O1 (stereo partly specified) | 0.276
8 | COC(=O)[C@@H]1CC[C@H](C)[C@@H](c2ccc(C)cc2)N1C(=O)c1ccc(C=NOC[C@@H](O)COCc2ccco2)cc1 | -0.188
9 | Cc1cc2c(nc1C)CCCN2CC(O)CN1CCN(C)CC1 (stereo unspecified) | -0.562
10 | C=C(CCCC)C(=O)CC[C@@H](OC(C)=O)c1cccc(OCCO)c1 | -0.528
11 | CCOC(=O)[C@H](Cc1ccccc1)NC(=O)CCC1CC(OC(=O)NCc2ccc3c(c2)OCO3)CC2(CCCC(COC(=O)NCC(c3ccccc3)c3ccccc3)O2)O1 (stereo partly specified) | 0.48
12 | C#CCCCON=C1C[C@@H](O)[C@@H](O)[C@@H]2[C@@H]3C(=O)N(c4cccc(Oc5ccccc5)c4)C(=O)[C@@H]3CC[C@@H]12 | 0.487
13 | CC(C)CON=C1C[C@@H](O)[C@@H](O)[C@@H]2[C@@H]3C(=O)N(C[C@@H]4CCCO4)C(=O)[C@@H]3CC[C@H]12 | -0.3
14 | CCN1C(=O)[C@H]2[C@H]3[C@H](O)[C@H](O)CC(=NO[C@@H]4O[C@H](CO)[C@@H](O)[C@H](O)[C@H]4O)[C@@H]3CC[C@H]2C1=O | -0.647
15 | COc1ccc(-c2ccc3c(n2)CCCN3CC(O)CN2CCCc3nc(C)c(C)cc32)cc1 (stereo unspecified) | 0.683
16 | CO[C@H]1O[C@H](CO)[C@@H](OC(=O)Nc2ccc3c(c2)OCO3)[C@H](OC(=O)Nc2ccccc2-c2ccccc2)[C@@H]1OC(=O)Nc1ccccc1-c1ccccc1 | 0.929
17 | COC(=O)CC1OC1[C@H](C)[C@@H](OC)C(C)C (stereo partly specified) | -0.294
18 | CO[C@@H]1COC(=O)CC=C[C@@H](C)[C@@H]2C=C[C@H](O)[C@@H](COC(=O)[C@H](C)NC(=O)CC=C[C@H]1C)O2 | -0.107

Row | Structure (SMILES) | composite z-score
19 | N#Cc1ccc(NN2C(C(O)c3cc(C(F)(F)F)cc(C(F)(F)F)c3)C=CC3C(=O)N(c4ccccc4)C(=O)C32)cc1 (stereo unspecified) | 0.996
20 | CCOC(=O)NN=C1C[C@@H](O)[C@@H](O)[C@@H]2[C@@H]3C(=O)N(C[C@@H]4CCCO4)C(=O)[C@@H]3CC[C@@H]12 | 0.16
21 | COCCOC(=O)N1C(=O)[C@@]2(c3cc(C#CC4(O)CCCCCC4)ccc31)[C@H](C(=O)N1CCN(c3ncccn3)CC1)[C@H]1C(=O)O[C@H](c3ccccc3)[C@H](c3ccccc3)N1[C@@H]2c1ccc(OCCO)cc1 | 0.408
22 | C=CC[C@]1(C(=O)NCc2ccccc2)N=C(c2ccc(OCCCO)cc2)O[C@H]1c1ccccc1 | 0.866
23 | COc1ccc(O[C@H]2C=C[C@@H](c3ccccc3)O[C@@H]2COC(=O)CCC(C)=NOC(C)CN2CCCCc3nc(C)c(C)cc32)cc1 (stereo partly specified) | -0.485
24 | CO[C@@H]1COC(=O)CC=C[C@@H](C)[C@@H]2C=C[C@@H](O)[C@@H](COC(=O)CC=C[C@H]1C)O2 | -0.805
25 | CCOC(=O)[C@H](Cc1ccccc1)NC(=O)CCC1CC(OC(=O)NCCc2ccc(F)cc2)CC2(CCCC(COC(=O)NCC(c3ccccc3)c3ccccc3)O2)O1 (stereo partly specified) | 0.641
26 | C[C@H]1CC[C@@H](C(=O)O)N[C@@H]1c1ccc(C#CCN(C)C)cc1 | -0.0169
27 | O=C1NC(=O)C2C1C=CC(C(O)Cc1ccccc1)N2Nc1ccccn1 (stereo unspecified) | 0.461
28 | CCOC(=O)CCN1C(=O)[C@H]2[C@H]3[C@H](O)[C@H](O)CC(=NOC[C@@H](O)COCc4ccco4)[C@@H]3CC[C@H]2C1=O | 0.723
29 | CC(C)(C)N1C(=O)[C@H]2[C@H]3[C@H](O)[C@H](O)CC(=NOCc4ccccc4)[C@@H]3CC[C@H]2C1=O | 0.8
30 | COC(=O)[C@@]1(Cc2ccccc2)[C@H]2c3cc(C(=O)N4CCCC4)n(Cc4ccccn4)c3C[C@H]2CN1C(=O)c1ccccc1 | 0.939
31 | C[C@@H](c1ccccc1)N1C(=O)[C@H]2[C@H]3[C@H](O)[C@H](O)CC(=NOC[C@@H](O)COCc4ccco4)[C@@H]3CC[C@H]2C1=O | 0.819
32 | COc1ccc(O[C@H]2C=C[C@@H](c3ccccc3)O[C@@H]2COC(=O)CCC(C)=NOCC[C@@H]2C=C[C@H](OC(C)=O)[C@@H](COC(C)=O)O2)cc1 | -0.598
33 | O=C1[C@H]2[C@H]3[C@H](O)[C@H](O)CC(=NOC[C@@H](O)COCc4ccco4)[C@H]3CC[C@H]2C(=O)N1c1cccc(Oc2ccccc2)c1 | 0.355
34 | COC(=O)CC=C[C@@H](C)[C@@H](C=NO[C@@H](C)c1cc(-c2c(C)cc(C)cc2C)no1)OC | -0.387
35 | COc1ccc(COC(=O)NN=C2C[C@@H](O)[C@@H](O)[C@@H]3[C@@H]4C(=O)N(Cc5ccc6c(c5)OCO6)C(=O)[C@@H]4CC[C@@H]23)cc1 | -0.152
36 | C[C@@H]1CCC2C(=O)N(Cc3ccccc3)C[C@@H](O)CN2[C@H]1c1ccc(Br)cc1 (stereo partly specified) | 0.33

Source: PubChem BioAssay
